PubChem BioAssay AID720504 (National Center for Advancing Translational Sciences (NCATS), 2013)
About 10,000 (2.8%) of roughly 360,000 compounds were called active. About 4% were inconclusive and are not listed. What follows is part of a selection rich in actives, with near analogues and random picks from the rest. Unmarked numbers belong to inactive results. The call rests on the fitted dose curve; in most records, active means well fitted inhibition curve with a large enough effect; inconclusive means small, poorly fitted or top-dose-only effect; inactive means flat fitted curve, though single readings scatter.

Target: Serine/threonine-protein kinase PLK1 (Homo sapiens) (UniProt P53350)
Sequence (P53350 whole entry, looked up, the tested form may be a part): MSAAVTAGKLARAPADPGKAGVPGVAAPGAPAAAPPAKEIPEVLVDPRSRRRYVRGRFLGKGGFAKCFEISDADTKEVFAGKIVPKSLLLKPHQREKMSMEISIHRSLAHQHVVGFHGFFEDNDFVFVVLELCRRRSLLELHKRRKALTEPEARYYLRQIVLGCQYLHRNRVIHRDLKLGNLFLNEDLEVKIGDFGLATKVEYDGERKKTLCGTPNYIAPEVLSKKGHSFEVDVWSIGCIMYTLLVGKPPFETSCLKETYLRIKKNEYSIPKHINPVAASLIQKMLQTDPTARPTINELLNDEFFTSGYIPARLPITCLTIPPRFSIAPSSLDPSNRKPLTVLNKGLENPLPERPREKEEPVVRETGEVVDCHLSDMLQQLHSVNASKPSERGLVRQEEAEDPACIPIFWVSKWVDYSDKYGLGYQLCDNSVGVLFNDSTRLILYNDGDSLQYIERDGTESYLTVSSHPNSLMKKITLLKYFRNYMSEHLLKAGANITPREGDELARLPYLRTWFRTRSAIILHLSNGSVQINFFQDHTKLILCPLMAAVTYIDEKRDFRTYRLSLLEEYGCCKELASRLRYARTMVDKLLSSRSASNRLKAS
Assay: qHTS for Inhibitors of PLK1-PDB (polo-like kinase 1 - polo-box domain): Primary Screen; further: nearly all actives have a fitted effect of over 65% in size; on max response, negative = inhibition: series mostly up to about 57 µM
Details: Plk1 PBD binding of FITC phosphopeptide, fluorescence polarization
On the % scale 0 is the no-effect control and ±100 the full control effect; potency means the concentration at half of the fitted maximal effect.

| Structure (SMILES) | max response, negative = inhibition [%] | Potency |
| --- | --- | --- |
| O=C(c1cc(S(=O)(=O)N2CCOCC2)ccc1F)N1CCC2(CC1)OCCO2 | -4.68 | – |
| CC(=NCC1CCCO1)c1c(O)n(-c2ccccc2)c(=O)[nH]c1=O (stereo unspecified) | -9.8 | – |
| S=C(NCCc1ccccc1)N1Cc2cc(N3CCOCC3)ccc2-n2nncc2C1 | -7.87 | – |
| O=C1NC(=O)N(Cc2ccco2)C(=O)/C1=C\c1cccn1CCOc1ccccc1 | – | 15 µM (active) |
| O=c1c2ccccc2[nH]c(=S)n1-c1cccc(Cl)c1 | -18.6 | – |
| Cc1ccc(-n2c(C)cc(/C=C3\C(=O)NC(=O)N(C)C3=O)c2C)cc1C | -15.6 | – |
| O=c1[nH]c(=S)[nH]c(O)c1/C=C1\C=Nc2ccccc21 | – | 1.19 µM (active) |
| C[C@H]1CN([C@@H](C)CO)C(=O)CCCn2nncc2CO[C@H]1CN(C)C(=O)Oc1ccccc1 | -3.55 | – |
| O=C(CCCn1c(=O)[nH]c2cc(Cl)ccc2c1=O)N1CCC2(CC1)OCCO2 | -6.33 | – |
| COc1ccc(CN2C(=O)NC(=O)/C(=C\c3ccc(OC)c(OC)c3OC)C2=O)cc1 | – | 7.52 µM (active) |
| C=C(C)C1(CCCC)C(=O)NC(=S)NC1=O | 0.58 | – |
| CN1CCC(N(C)Cc2cccnc2)CC1 | -7.61 | – |
| COc1cccc(C(c2nnnn2-c2ccc3c(c2)OCCO3)N2CCC3(CC2)C(=O)NCN3c2ccccc2)c1OC (stereo unspecified) | -7.89 | – |
| CCOC(=O)C1CN(C)CCC1=O (stereo unspecified) | -5.51 | – |
| O=C1NC(=O)N(Cc2ccco2)C(=O)/C1=C\c1ccc(-c2ccc(F)cc2)o1 | – | 0.423 µM (active) |
| CCC(C)(O)C(=O)OC1C(=O)OC2CC3C(C)=CC(=O)C(O)C3(C)C3C4(O)OCC23C1C(C)C4O (stereo unspecified) | -4.99 | – |
| CC(C)(C)c1ccc(OC(=O)N2CCCCC2)cc1 | – | 23.8 µM (active) |
| COC(=O)C1=C(c2ccc(-c3ccccc3)c(F)c2)C[C@@H]2CC[C@H]1N2C(=O)NCc1ccc(F)cc1 | -10.9 | – |
| O=C1NC(=O)N(CCc2ccc(F)cc2)C(=O)/C1=C/C=C/c1ccccc1 | – | 0.532 µM (active) |
| CC(=NCc1ccc2c(c1)OCO2)c1c(O)[nH]c(=O)[nH]c1=O | -14.7 | – |
| C=CCN(CC=C)C(=O)Nc1ccc(OCC)cc1 | -8.48 | – |
| COc1ccc(C(=O)C2CCCN(Cc3ccc(C)s3)C2)cc1OC (stereo unspecified) | -12.4 | – |
| CC(=O)c1ccc(OC(NC(=O)Cc2ccccc2)C(Cl)(Cl)Cl)cc1 (stereo unspecified) | – | 13.4 µM (active) |
| COc1ccccc1OC(=O)c1ccc(C)c(S(=O)(=O)N2CCOCC2)c1 | -17.4 | – |
| CCCCC(=O)N/N=C/c1c(O)n(CCC2=CCCCC2)c(=O)[nH]c1=O | -3.58 | – |
| CN1CCC(OC(=O)c2cccc(F)c2)CC1 | -15.3 | – |

| Structure (SMILES) | max response, negative = inhibition [%] | Potency |
| --- | --- | --- |
| C[N+]12CN3CN(CN(C3)C1)C2 | -1.32 | – |
| C[C@]12CCCCC1=CC(=O)C1C2CC[C@@]2(C)C1C[C@@H](F)[C@@H]2O (stereo partly specified) | 2.07 | – |
| CC(=O)Nc1ccccc1C(=O)OCC(=O)c1cccc2ccccc12 | -5.92 | – |
| CC[N+](CC)(CC)CCCCCCCCCC[N+](CC)(CC)CC | 3.96 | – |
| Cc1cc(C)c2c(c1)NP(=S)(c1ccccc1)N2 (stereo unspecified) | -17.9 | – |
| COc1ccc2c(c1)NP(=S)(c1ccccc1)N2 (stereo unspecified) | – | 3.36 µM (active) |
| CCC1(C)CC(CCNCc2ccc(N(C)C)cc2)(c2ccc(F)cc2)CCO1 (stereo unspecified) | -1.51 | – |
| C[N+]1(C)CCOC(O)(c2ccc(-c3ccc(C4(O)C[N+](C)(C)CCO4)cc3)cc2)C1 (stereo unspecified) | -17.9 | – |
| O=C(COc1ccc2ccccc2c1)N1CCN(Cc2ccncc2)CC1 | -21.6 | – |
| O=c1[nH]c2ccccc2n1C1CCN(C(c2ccccc2)c2nnnn2Cc2ccccc2)CC1 (stereo unspecified) | 3.89 | – |
| CC(C)c1ccc(O)c(CN2CCN(c3ccccc3)CC2)c1 | 6.47 | – |
| CC12CCC3C(CCC4CC(=O)CCC43C)C1CC(=NO)C2=O (stereo unspecified) | 6.72 | – |
| COc1ccc(-c2nc(CS(=O)CC(=O)N3CCC4(CC3)OCCO4)c(C)o2)cc1 (stereo unspecified) | -28 | – |
| CCc1cccc2c(C#N)cn(CC(=O)N3CCOCC3)c12 | -5.32 | – |
| CC1CCCN1CCC(C(N)=O)(c1ccccc1)c1ccccc1 (stereo unspecified) | -4.65 | – |
| COC(=O)C[C@H]1CC[C@H]2NC[C@@H](O)COC[C@@H]2O1 | -11.8 | – |
| N=c1ccccn1Cc1ccccc1 | -5.72 | – |
| Cc1cc(=O)oc2c(C)c(OCC(=O)N3CCN(Cc4ccc5c(c4)OCO5)CC3)ccc12 | -7.37 | – |
| COc1ccc(-c2nn(CCC#N)cc2C(=O)O)cc1 | -2.51 | – |
| CC(C)c1ccc(OCC(=O)N2CCN(C)CC2)c(Br)c1 | -13.2 | – |
| Cc1ccnc(-n2c(C)cc(/C=C3\C(=O)NC(=S)N(C)C3=O)c2C)c1 | – | 2.38 µM (active) |
| CCc1nc2ccccc2c(=O)n1-c1cccc(OC)c1 | -4.27 | – |
| CC=C(C)C(=O)OC1CCN2CC=C(COC(=O)C(O)(C(C)OC)C(C)(C)O)C12 (stereo unspecified) | -10.3 | – |
| COC(=O)C1=C(c2cc3ccccc3o2)C[C@@H]2CC[C@H]1N2C(=O)NC1CCCCC1 | 0.442 | – |
| C=CCN1C(=O)NC(=O)/C(=C/c2ccc(OCC(=O)Nc3ccc(C)cc3)cc2)C1=O | – | 8.44 µM (active) |
| c1ccc(Cc2nn3c(Cn4cnc5ccccc54)nnc3s2)cc1 | – | 11.9 µM (active) |

| Structure (SMILES) | max response, negative = inhibition [%] | Potency |
| --- | --- | --- |
| COc1ccc(N2C(=O)/C(=C/c3ccco3)C(=O)NC2=S)cc1 | – | 2.67 µM (active) |
| COc1cc(C(=S)N2CCOCC2)ccc1O | – | 11.9 µM (active) |
| COC(=O)N(c1ccc(OC)cc1)P1(=S)OCCC(C)O1 (stereo unspecified) | – | 2.67 µM (active) |
| CCC(=NCc1ccco1)c1c(O)n(Cc2ccccc2)c(=O)[nH]c1=O | -18.9 | – |
| CC(C)N(CC#CCC1(O)c2ccccc2-c2ccccc21)C(C)C | 4.02 | – |
| CCOP(=O)(OCC)C(NC(=O)c1ccc(OC)cc1)C(Cl)(Cl)Cl (stereo unspecified) | 1.87 | – |
| CCOC(=O)C1=C(C)OC(N)=C(C(=O)OC)C12C(=O)Nc1ccc(Br)cc12 (stereo unspecified) | 0.0447 | – |
| Cc1cccc(NC(=O)OC2CN3CCC2CC3)c1 (stereo unspecified) | 3.5 | – |
| c1cc2c(c(NC3=NCCCS3)c1)CCCC2 | -11.8 | – |
| CN1CCN(C(=O)COc2ccc(C(C)(C)C)cc2Br)CC1 | -4.1 | – |
| CCOC(=O)C1(Cc2ccc(Cl)cc2)CCN(C(C)CCn2cccn2)CC1 (stereo unspecified) | -2.75 | – |
| CCOP(=O)(OCC)C(NC(=O)NC)C(N)=O (stereo unspecified) | 0.136 | – |
| CC(=O)Cc1ccc(OC(C)C)cc1 | 1.86 | – |
| CCn1cc(CN2CCCC(C(=O)c3cccc(C(F)(F)F)c3)C2)cn1 (stereo unspecified) | -6.76 | – |
| O=C1NC(=O)C(C/C=C/c2ccccc2)C(=O)N1 | -29.7 | – |
| O=C(O)C1CSC(c2cccnc2)N1 (stereo unspecified) | -10 | – |
| CCN1C(=O)C(=Cc2c(C)n(CC(=O)NCC3CCCO3)c3ccccc23)C(=O)N(CC)C1=S (stereo unspecified) | – | 1.06 µM (active) |
| COc1ccc(-n2nnnc2C(c2cccc3ccccc23)N2CCC(n3c(=O)[nH]c4ccccc43)CC2)cc1 (stereo unspecified) | -4.82 | – |
| COP(=O)(NS(=O)(=O)c1ccccc1)OC | -7.79 | – |
| O=c1c2ccccc2nc(CBr)n1-c1ccc(Cl)cc1 | -5.73 | – |
| O=C(NC(=S)N1C[C@H]2C[C@H](C1)c1cccc(=O)n1C2)c1ccc(F)cc1 | -8.97 | – |
| O=C(O)COc1ccccc1/C=C1\C(=O)NC(=O)N(CCC2=CCCCC2)C1=O | – | 11.9 µM (active) |
| CCOc1ccc(C2SCC(=O)Nc3c2c(C)nn3C2CCOC(C)(C)C2)cc1 (stereo unspecified) | -3.25 | – |
| CCOC(=O)C(O)(c1ccc(N)c(OC)c1)C(F)(F)F (stereo unspecified) | -1.46 | – |
